Measurements reported in PubChem BioAssay (NCATS).
Records with an inconclusive call do not appear. Activity calls are given as the source filed them. Calls come from the whole dose curve; as a rule, active = well fitted curve in the direction sought with a large enough effect; inconclusive = small, poorly fitted or top-dose-only effect, or another doubt; inactive = no such curve, though single readings can be large; an effect the other way counts as inactive or inconclusive.

Tests used:
[1] = qHTS to identify inhibitors of the type 1 interferon - major histocompatibility complex class I in skeletal muscle: primary screen against the NCATS Pharmaceutical Collection (AID 1347407); settings: human skeletal muscle cells, IFN-b-induced MHC-I HiBiT luminescence, 24 h; series mostly up to 45.9 µM;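 note: luminescence of HiBiT knocked into endogenous HLA-B as interferon-induced MHC class I level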
Procedure, shortened: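 HLA-B HiBiT myoblasts, dexamethasone-free growth medium + 4 ng/ml IFN-b; compounds pinned 1 h after seeding, […] from 46 uM; 24 h, 37 C, 5% CO2; lytic HiBiT detection, 10 min RT, luminescence.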

[2] = biological target: Protein phosphatase 1D (Homo sapiens) (UniProt O15297); assay: RapidFire Mass Spectrometry qHTS Assay for Modulators of WT P53-Induced Phosphatase 1 (WIP1) (AID 1347424); settings: WIP1 dephosphorylation of phosphopeptide, RapidFire MS; series mostly up to 63 µM;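 note: amount of dephosphorylated VEPPL-S-QETFS peptide product formed by WIP1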
Procedure, shortened: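 WIP1 (10 nM final) was preincubated 1 h at room temperature with compounds in Tris-HCl pH 7.5, 30 mM MgCl2, TCEP, EGTA, BSA; 2 uM VEPPL-pS-QETFS phosphopeptide was added for 5 min, quenched with formic acid, and dephosphorylated product quantified by RapidFire MS.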

[3] = biological target: Protein phosphatase 1D (Homo sapiens) (UniProt O15297); assay: Rhodamine-PBP qHTS Assay for Modulators of WT P53-Induced Phosphatase 1 (WIP1) (AID 1347425); settings: recombinant WIP1, Rhodamine-PBP phosphate fluorescence, real-time; series mostly up to 57.5 µM
Procedure, shortened: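 5 nM WIP1 + 10 uM Rh-PBP, 50 mM Tris pH 7.5, 30 mM MgCl2, 1 mM TCEP, 0.1 mM EGTA, BSA; cpds pinned, 1 hr RT; + 10 uM phosphopeptide; fluorescence 1-min reads x 11 min; delta = f1 - f0.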

[4] = Primary qHTS for inhibitors of La Crosse Virus (LACV) - induced cell death in SH-SY5Y cells (AID 1508616); settings: SH-SY5Y LACV cytopathicity rescue, ATP luminescence, 6 d; series mostly up to 4.29 µM;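 note: top concentration of the series differs between compounds; higher means more rescue of cells from virus-induced death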
Procedure, shortened: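 Luminescent ATP readout (ATPLite 1step, 5 min room temperature) measured rescue from LACV-induced death after 6 days of infection at 0.01 MOI; normalized to infected DMSO wells and uninfected DMSO wells.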

[5] = biological target: Calcium and integrin-binding protein 1 (Homo sapiens) (UniProt Q99828); assay: Primary qHTS for Identification of Calcium Integrin Binding Protein 1 (CIB1) Competitor (AID 1508620); settings: CIB1-GST / FITC-alphaIIb peptide fluorescence polarization; series mostly up to 114 µM;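 note: GST tagged CIB1 binding a fluorescein labelled alphaIIb integrin peptide tracer; top concentration of the series differs between compounds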
Procedure, shortened: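 Fluorescence polarization competition: CIB1-GST (1 uM final) preincubated with compound 15 min at room temperature, then FITC-labeled alphaIIb peptide (100 nM final) added for another 15 min. Polarization read at Ex 480/Em 540.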

Measured: Potency

Calcium and integrin-binding protein 1 (Homo sapiens), sequence (Q99828 whole entry, looked up): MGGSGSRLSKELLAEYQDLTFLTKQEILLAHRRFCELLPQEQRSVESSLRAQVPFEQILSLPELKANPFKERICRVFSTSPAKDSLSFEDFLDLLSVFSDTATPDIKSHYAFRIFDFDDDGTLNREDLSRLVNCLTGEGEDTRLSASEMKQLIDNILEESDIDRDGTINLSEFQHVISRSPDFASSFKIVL
Protein phosphatase 1D (Homo sapiens), sequence (O15297 whole entry, looked up): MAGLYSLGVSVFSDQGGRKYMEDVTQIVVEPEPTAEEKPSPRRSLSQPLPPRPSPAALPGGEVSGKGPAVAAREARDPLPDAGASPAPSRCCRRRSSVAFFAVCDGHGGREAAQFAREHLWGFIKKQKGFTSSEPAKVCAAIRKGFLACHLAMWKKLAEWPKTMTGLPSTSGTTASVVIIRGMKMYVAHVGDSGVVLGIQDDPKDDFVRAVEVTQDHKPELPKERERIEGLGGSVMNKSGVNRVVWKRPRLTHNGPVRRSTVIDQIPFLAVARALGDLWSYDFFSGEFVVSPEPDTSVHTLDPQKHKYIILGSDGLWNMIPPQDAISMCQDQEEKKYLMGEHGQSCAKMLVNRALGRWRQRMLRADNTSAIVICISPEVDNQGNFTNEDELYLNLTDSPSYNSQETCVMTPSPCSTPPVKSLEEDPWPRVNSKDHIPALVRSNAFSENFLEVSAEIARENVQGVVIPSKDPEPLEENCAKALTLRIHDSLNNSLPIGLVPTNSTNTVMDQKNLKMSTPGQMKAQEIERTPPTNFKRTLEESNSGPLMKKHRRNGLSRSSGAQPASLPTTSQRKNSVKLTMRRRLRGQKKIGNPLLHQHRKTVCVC

COC(=O)c1ccc(NC(C)=O)cc1OC
inactive: all assays above

CC(Oc1c(Cl)cccc1Cl)C1=NCCN1 (stereo not given)
inactive: all assays above

O=C(O)c1ccc(OCCN2CCCCC2)cc1
inactive: all assays above

O=C(O)c1ccccc1S
inactive: all assays above

OC1(c2ccc(Cl)cc2)CCNCC1
inactive: all assays above

Cc1cccc(C)c1NC(=O)c1ccc(N)cc1
inactive: all assays above

CCCCN(CCCC)C(C(N)=O)c1ccc(OC)cc1 (stereo not given)
inactive: all assays above

N=C(N)c1ccc(OCCCOc2ccc(C(=N)N)cc2)cc1
inactive: all assays above

Cc1ccc(O)cc1
inactive: all assays above

Cc1ccc(C(C)OC(=O)C2(C)CCC(C(=O)O)C2(C)C)cc1 (stereo not given)
inactive: all assays above

NC(=O)NS(=O)(=O)c1ccc(Cl)cc1
inactive: all assays above

Cc1ncc([N+](=O)[O-])n1C
inactive: all assays above

C/C(=C1\CCOC(=O)S1)N(C=O)Cc1cnc(C)nc1N
inactive: all assays above

Cc1oc(=O)oc1COC(=O)[C@@H]1N2C(=O)[C@@H](NC(=O)[C@H](N)c3ccccc3)[C@H]2SC1(C)C
inactive: all assays above

NC(=O)COCCN1CCN(C(c2ccccc2)c2ccc(Cl)cc2)CC1 (stereo not given)
inactive: all assays above

CC(C)(C)c1cc(C=O)cc(C(C)(C)C)c1O
inactive: all assays above

CC[N+](CC)(CC)CCOC(=O)C(C1CCCC1)C1CCCC1
inactive: all assays above

NC(=O)NC1N=C([O][Al])NC1=O (stereo not given)
inactive: all assays above

CN=C(N)NC(=O)Nc1c(C)cccc1C
inactive: all assays above

Cc1[nH]cnc1-c1ccc(Cl)cc1
inactive: all assays above

O=P(O)(O)OCC(O)CO (stereo not given)
inactive: all assays above

CCc1cc2cc(OC)c(OC)cc2c(Cc2ccccc2)n1
inactive: all assays above

CCOCCn1c(C2CCN(CCc3ccc(C(C)(C)C(=O)O)cc3)CC2)nc2ccccc21
inactive: all assays above

CC(C)=CCC/C(C)=C/CC/C(C)=C/C(=O)OCC(=O)[C@@]1(O)CC[C@H]2[C@@H]3CCC4=CC(=O)C=C[C@]4(C)[C@H]3[C@@H](O)C[C@@]21C
inactive: all assays above

O=C(CS(=O)Cc1ccco1)NC/C=C\COc1cc(CN2CCCCC2)ccn1 (stereo not given)
inactive: all assays above

CC(=O)c1ccc(O)c(C(N)=O)c1
inactive: all assays above

CC1CCCCN1CCCOC(=O)c1ccc(OC2CCCCC2)cc1 (stereo not given)
inactive: all assays above

COC(=O)/C=C\C(=O)OC
inactive: all assays above

O=C(OCC(COC(=O)c1cccnc1)(COC(=O)c1cccnc1)COC(=O)c1cccnc1)c1cccnc1
inactive: all assays above

O=S(=O)(O)c1ccc2nc(-c3ccccc3)[nH]c2c1
inactive: all assays above

O=C1CCCc2c(O)cccc21
inactive: all assays above

OCCc1ccccc1
inactive: all assays above

Clc1ccc2c(c1)Nc1ccccc1S2
inactive: all assays above

CN1N=C(C(N)=O)CCC1=O
inactive: all assays above

CN(C)CCCOC1(Cc2ccccc2)CCCCCC1
inactive: all assays above

Nc1nc2ccccc2n1Cc1ccc(F)cc1
inactive: all assays above

CC(C)(C)c1ccc(C(=O)CCCCl)cc1
inactive: all assays above

CN1CCC(=C2c3ccccc3CCc3cccnc32)CC1
inactive: all assays above

CCN(CC)CCN
inactive: all assays above

CCCC(=O)O[C@]1(C(=O)CC)CC[C@H]2[C@@H]3CCC4=CC(=O)CC[C@]4(C)[C@H]3[C@@H](O)C[C@@]21C
inactive: all assays above

CC(C)C(=O)Nc1cccc(C2CN3CCSC3=N2)c1 (stereo not given)
inactive: all assays above

CCC(C(=O)OCCN1CCOC(c2ccccc2)C1C)c1ccccc1 (stereo not given)
inactive: all assays above

[O-][n+]1cccc(/C(Cl)=N/OC[C@@H](O)CN2CCCCC2)c1
inactive: all assays above

CCOC(=O)N1CCC(n2c(=O)[nH]c3cc(Cl)ccc32)CC1
inactive: all assays above

CC(NC(CCc1ccccc1)C(=O)O)C(=O)N1C(=O)N(C)CC1C(=O)O (stereo not given)
inactive: all assays above

O=C1Nc2cc(Cl)ccc2Oc2ccccc21
inactive: all assays above

CCOC(=O)c1cc(=O)c2c(OCC(COc3cccc4oc(C(=O)OCC)cc(=O)c34)OC(=O)[C@@H](N)CCCCN)cccc2o1
inactive: all assays above

CNC(=O)c1c(I)c(NC(C)=O)c(I)c(C(=O)O)c1I
inactive: all assays above

CCOC(=O)[C@H](CCc1ccccc1)N[C@@H](C)C(=O)N(CC(=O)O)C1Cc2ccccc2C1
inactive: all assays above

COC(=O)c1cc(Cl)c(NC(C)=O)cc1OC
inactive: all assays above

CC(=O)c1cc2ccccc2s1
inactive: all assays above

COc1cc(C=O)ccc1O
inactive: all assays above

Cc1c(F)cc2c(=O)c(C(=O)O)cn3c2c1CCC3C (stereo not given)
inactive: all assays above

CCCCCOc1ccccc1/C(=C\SC)n1ccnc1
inactive: all assays above
